Results reported in PubChem BioAssay AID2315 (National Center for Advancing Translational Sciences (NCATS), 2010).
Hit rate of the full screen: of about 290,000 compounds, about 27,000 (9.3%) were called active. No stated cut-off is given here; in the data, active means inhibition mostly above about 28% (no sharp cut-off); inactive means mostly below about 43%. Many of the other results were omitted from the sample, so actives are more common in it than they were.

Test: A qHTS for Small Molecule Inhibitors of Shiga Toxin; further: 0% is about no effect
Settings: Vero cells, Shiga toxin protein synthesis inhibition reporter; at 38.7 µM, stronger effect = higher value
For `CCSCc1nc(N)nc(NCCc2ccccc2)n1`, the inhibition was 15.6% (inactive).
With `Brc1ccc(-c2n(-c3ccccn3)c3ccccc3[n+]2-c2ccccn2)cc1` the inhibition was 12.9% (inactive).
For `Oc1ccc(CNc2ccccc2O)cc1`, the inhibition was 120% (active).
With `Cc1ccc(S(=O)(=O)NCC(=O)Nc2ccc3c(c2)OCCO3)cc1` the inhibition was -18.4% (inactive).
For `O=C(O)CC/C(=N\NC(=O)c1ccc(F)cc1)c1ccc(Br)cc1`, the inhibition was 57.9% (active).
With `Cc1cc(=O)n2nc(N3CCC(C(=O)Nc4c(F)c(F)c(F)c(F)c4F)CC3)sc2n1` the inhibition was -3.72% (inactive).
With `O=C(Cc1cccc2ccccc12)Nc1ccc2oc(-c3ccccc3)nc2c1` the inhibition was 74.8% (active).
In the case of `CCN(C(=O)CSc1nnc2ccccn12)C1CCS(=O)(=O)C1` (stereo unspecified), the inhibition is reported as -8.56% (inactive).
For `Cc1cc2c(cc1S(=O)(=O)CCC(=O)NCc1ccccc1)OCC(=O)N2`, the inhibition was 9.17% (inactive).
In the case of `CC(=O)NS(=O)(=O)c1ccc(N/C(N)=N/c2nc(C)cc(C)n2)cc1`, the inhibition is reported as 4.41% (inactive).
For `CCOC(=O)/C(C#N)=C/c1ccc(OCC(=O)Nc2ccccc2)c(OC)c1`, the inhibition was 70.9% (active).
In the case of `COc1cc(/C=C(/NC(=O)c2ccccc2)C(=O)Nc2cccc(O)c2)c([N+](=O)[O-])cc1OC`, the inhibition is reported as -3.28% (inactive).
In the case of `CN(C)c1nc(NN)nc(Nc2ccc(F)cc2)n1`, the inhibition is reported as -6.82% (inactive).
For `CC(C)c1ccc(Nc2nnc(SCC(=O)c3nnc(-c4ccccc4)o3)s2)cc1`, the inhibition was 58.9% (active).
For `Cc1cccc(NC(=S)NC23CN4CN(CN(C4)C2)C3)c1`, the inhibition was -10.3% (inactive).
In the case of `O=C(Nc1cccc2ccccc12)N1CCN(Cc2ccc3c(c2)OCO3)CC1`, the inhibition is reported as -3.81% (inactive).
For `O=C(Nc1cccnc1)c1noc2c1CCCCC2`, the inhibition was 29% (active).
For `Cc1ccc(NC(=O)COc2ccc(/C=C3/NC(=O)NC3=O)cc2)cc1`, the inhibition was 8.39% (inactive).
For `NNC(=O)c1cccc(COCC(F)(F)C(F)F)c1`, the inhibition was -2.2% (inactive).
With `CCOc1ccc(NC(=O)c2ccc(NC(=O)C3CCCO3)cc2)cc1` (stereo unspecified) the inhibition was 0.828% (inactive).
For `Cc1ccccc1C(=O)Nc1ccccc1NC(=O)c1ccccc1C`, the inhibition was -1.64% (inactive).
In the case of `Cc1c(Br)c([N+](=O)[O-])nn1CC(=O)Nc1sc2c(c1C(=O)OC(C)C)CCC(C)C2` (stereo unspecified), the inhibition is reported as -7.24% (inactive).
For `COc1ccc(C2NC(=S)NC3=C2CCc2ccccc23)cc1OC` (stereo unspecified), the inhibition was -17% (inactive).
In the case of `O=C1CCC(C(=O)N2CCCCO2)CN1Cc1cccc(C(F)(F)F)c1` (stereo unspecified), the inhibition is reported as 29.5% (inactive).
With `O=[N+]([O-])c1cc(C(F)(F)F)ccc1NN=C1CCCC1` the inhibition was 9.47% (inactive).
In the case of `COc1ccccc1N1CCN(C(=O)c2cc(=O)c3cc(C)cc(C)c3o2)CC1`, the inhibition is reported as 3.39% (inactive).
With `CCOC(=O)N1CCN(S(=O)(=O)c2ccc(Br)cc2)CC1` the inhibition was 9.83% (inactive).
In the case of `Cc1ccc(NC(=O)CSCC(=O)NC2CCCCC2)cc1`, the inhibition is reported as 5.95% (inactive).
For `CCCCCCN=C(CC)c1c(O)n(CCCC)c(=O)[nH]c1=O`, the inhibition was -8.53% (inactive).
In the case of `Cc1cc(C)cc(OCC(=O)NC(C)c2ccccc2)c1` (stereo unspecified), the inhibition is reported as 16.2% (inactive).
In the case of `CCOC(=O)Nc1ccc(NC(=O)OCC)cc1`, the inhibition is reported as 52.3% (active).
In the case of `Cc1cc(C(=O)NNC(=S)NC(C)c2ccccc2)cs1` (stereo unspecified), the inhibition is reported as 8.77% (inactive).
For `COc1ccccc1N1CCN(C(=O)CCS(=O)(=O)c2ccc3c(c2)NC(=O)C(C)S3)CC1` (stereo unspecified), the inhibition was -1.86% (inactive).
In the case of `N/C(=N\OC(=O)c1ccc2c(c1)OCO2)c1ccc(Br)cc1`, the inhibition is reported as 73.3% (active).
With `COc1ccc(-c2nc3c(s2)CCc2onc(-c4ccc(OC)cc4)c2-3)cc1` the inhibition was -4% (inactive).
For `Cc1ccc(C(=O)CCC(=O)N(C)CC(=O)Nc2c(Cl)cccc2Cl)cc1`, the inhibition was 12.9% (inactive).
For `N#Cc1cccc(NC(=O)CCC2CCCC2)c1`, the inhibition was 33.8% (active).
In the case of `O=C(Nc1ccc(NC(=O)c2ccccc2F)cc1)c1ccccc1F`, the inhibition is reported as -6.19% (inactive).
With `CCc1ccc(/C=N/NC(=O)c2nnn(-c3nonc3N)c2CN2CCc3ccccc32)cc1` the inhibition was -4.83% (inactive).
In the case of `CCOc1ccc(C(C(=O)NC2CCCC2)N(C(=O)c2snc(C(N)=O)c2N)C2CCCC2)cc1` (stereo unspecified), the inhibition is reported as 12.4% (inactive).
In the case of `Cc1cc(C(=O)N/N=C/c2ccccn2)c2ccccc2n1`, the inhibition is reported as -6.51% (inactive).
With `CCn1nccc1C(=O)Nc1ccc(Cl)c(Cl)c1` the inhibition was 81% (active).
With `O=C(CCN1C(=O)C2C3CCC(C3)C2C1=O)Nc1ccc(Cl)cc1Cl` (stereo unspecified) the inhibition was 30.5% (inactive).
With `COCCSc1nnc(NC(=O)CCS(=O)(=O)Cc2ccccc2)s1` the inhibition was -28.2% (inactive).
With `Cc1ccc(C(=O)CSc2ccccc2C(=O)O)cc1` the inhibition was 39.6% (inactive).
With `COc1ccc(Cc2nnc(SC)[nH]c2=O)cc1` the inhibition was -10.4% (inactive).
In the case of `O=C(CSc1nc2ccccc2c(=O)[nH]1)Nc1nc(-c2ccc(Br)cc2)cs1`, the inhibition is reported as -26.5% (inactive).
In the case of `O=C(NNS(=O)(=O)c1ccc([N+](=O)[O-])cc1)C1CCCCC1`, the inhibition is reported as -11% (inactive).
For `CC(=O)C1=C(C)NC(=O)NC1c1ccc2c(c1)OCO2` (stereo unspecified), the inhibition was 2.18% (inactive).
In the case of `CC(Oc1cc2oc(=O)c3c(c2cc1Cl)CCCC3)C(=O)NCc1ccncc1` (stereo unspecified), the inhibition is reported as -3.65% (inactive).
For `Cc1[nH]c2ccccc2c1SCC(=O)Nc1nccs1`, the inhibition was 63.6% (active).
For `O=C1CCCC(O)=C1N=Nc1ccc(S(=O)(=O)N2CCOCC2)cc1`, the inhibition was 22.3% (inactive).
In the case of `CCOc1ccccc1NC(=O)Cn1ncc2ccc([N+](=O)[O-])cc21`, the inhibition is reported as -3.64% (inactive).
In the case of `COc1cccc(-c2nc(CS(=O)CC(=O)NCc3ccc(F)cc3)c(C)o2)c1` (stereo unspecified), the inhibition is reported as -9.69% (inactive).
For `O=[N+]([O-])c1ccccc1NCc1ccc(Cl)cc1`, the inhibition was 48.7% (active).
In the case of `Nc1nnnn1CC(=O)N/N=C/c1ccc(-c2cccc(Cl)c2)o1`, the inhibition is reported as 14.1% (inactive).
For `c1ccc2sc(C3CCCNC3)nc2c1` (stereo unspecified), the inhibition was 69.9% (active).
In the case of `CC(C)(C)C(=O)c1cnc(Nc2ccccc2)s1`, the inhibition is reported as 87% (active).
In the case of `CCCC(=O)n1nc(-c2ccccc2)nc1N`, the inhibition is reported as 17.2% (inactive).
In the case of `Cc1nc(COc2cc3oc(=O)cc(C)c3cc2Cl)cs1`, the inhibition is reported as 2.94% (inactive).
With `CC(C)CNC(=O)c1cc(-c2ccc(Br)cc2)on1` the inhibition was 52.5% (active).
For `O=C(/C(=C/c1cccc(Cl)c1)c1nc2ccccc2[nH]1)c1ccccc1`, the inhibition was 37.9% (inactive).
In the case of `COc1cc(OC)cc(C(=O)NCC(=O)OCc2csc(-c3ccccc3)n2)c1`, the inhibition is reported as 21% (inactive).
In the case of `COc1ccc(N2C(=O)NC(NS(=O)(=O)c3ccc(Cl)cc3)(C(F)(F)F)C2=O)cc1` (stereo unspecified), the inhibition is reported as -3.26% (inactive).
In the case of `Cc1ccccc1N1CC(C(=O)Nc2ccc3c(c2)OCO3)CC1=O` (stereo unspecified), the inhibition is reported as 21.6% (inactive).
In the case of `COc1ccc(CN2C3CCCC2CC(NC(=O)c2cccc(F)c2)C3)cc1` (stereo unspecified), the inhibition is reported as 14.6% (inactive).
In the case of `COC(=O)Cc1[nH]n(-c2nc3ccccc3s2)c(=O)c1C(C)=Nc1ccc(OC)cc1`, the inhibition is reported as 38.9% (inactive).
In the case of `Cc1ccc(CC2CC(=O)N(c3ccc4c(c3)OCCO4)C2=O)cc1` (stereo unspecified), the inhibition is reported as 51.2% (inactive).
In the case of `COc1ccc(-c2nn(-c3ccccc3)cc2C(=O)Nc2nc(CC(C)=O)ns2)cc1`, the inhibition is reported as -2.47% (inactive).
With `Oc1ccc(N=Cc2sc3ccccc3c2Cl)cc1` the inhibition was 77.5% (active).
For `CCc1nn(-c2cc(Oc3cccc4ccccc34)nc(-c3ccccc3)n2)c(N)c1C#N`, the inhibition was -16.3% (inactive).
In the case of `O=C(N/N=C/c1ccccn1)c1cccc(NC(=O)c2ccc(Cl)cc2)c1`, the inhibition is reported as 24.3% (inactive).
With `O=C(NCCc1ccccc1)C1CCN(S(=O)(=O)c2ccc(Br)s2)CC1` the inhibition was 9.64% (inactive).
In the case of `O=C(NCc1ccccc1)C(c1cccnc1)N(C(=O)c1csnn1)c1ccc(F)cc1` (stereo unspecified), the inhibition is reported as 1.7% (inactive).
With `O=C(COc1ccc(-n2cnnn2)cc1)Nc1ccccc1Cl` the inhibition was -8.42% (inactive).
In the case of `O=C(N/N=C/c1ccc([N+](=O)[O-])cc1)c1c[nH]c2ccccc12`, the inhibition is reported as 35.6% (inactive).
With `COc1ccc(CCNC(=O)C(=O)NCC2OCCN2S(=O)(=O)c2ccc(OC)c(C)c2)cc1` (stereo unspecified) the inhibition was 2.43% (inactive).
In the case of `CCN1CCN(c2ccc(S(=O)(=O)N3CCCCC3)cc2NC(=O)Cc2c(Cl)cccc2Cl)CC1`, the inhibition is reported as 42.5% (active).
For `COc1ccc(NC(=O)CSc2nncc(=O)n2N)cc1OC`, the inhibition was -9.85% (inactive).
In the case of `O=C(NCc1ccccn1)c1ccc2nc(-c3ccco3)c(-c3ccco3)nc2c1`, the inhibition is reported as 5.29% (inactive).
For `Cc1ccc2c(c1)N(S(=O)(=O)c1cc(-c3cc(C)no3)ccc1C)CCO2`, the inhibition was 18.2% (inactive).
In the case of `O=C(NCCCN1CCOCC1)c1cc2c(s1)CCC2`, the inhibition is reported as 33% (inactive).
For `COC(=O)c1ccc(/C=N\n2c(C)nnc2C)cc1`, the inhibition was 8.68% (inactive).
In the case of `S=C(Nc1cccc(Cl)c1)Nc1ccc2cn[nH]c2c1`, the inhibition is reported as 34.5% (inactive).
For `CCOCCc1nn2c(=O)cc(CSCC(=O)Nc3cccc(C)c3C)nc2s1`, the inhibition was -13.9% (inactive).
With `Cc1ccc(C(=O)NCC(=O)OCC(=O)NC2CCCCCCC2)cc1` the inhibition was -5.5% (inactive).
For `CS(=O)(=O)N(Cc1ccccc1)c1ccc(C(=O)NN=C2CCCCCC2)cc1`, the inhibition was 0.281% (inactive).
For `CC(Sc1nnnn1C1CCCCC1)C(=O)O` (stereo unspecified), the inhibition was 3.3% (inactive).
With `Cc1cc(C)nc(NS(=O)(=O)c2ccc(N/C=C\C(=O)c3cccs3)cc2)n1` the inhibition was 97.2% (active).
With `COc1ccccc1CNC(=O)c1ccc(N(C)S(=O)(=O)c2ccc(C)cc2)cc1` the inhibition was 4.41% (inactive).
With `COc1ccc(COC(=O)c2ccc(Cl)c(S(=O)(=O)N3CCOCC3)c2)cc1F` the inhibition was -8.8% (inactive).
With `O=[N+]([O-])c1ccc2oc(-c3cccc(O)c3)nc2c1` the inhibition was 47.7% (active).
For `CC(=O)c1ccc(NC(=O)c2ccc(-n3cncn3)c([N+](=O)[O-])c2)cc1`, the inhibition was -21.9% (inactive).
For `COc1ccc(C)cc1NC(=O)CNCc1cccs1`, the inhibition was -6.47% (inactive).
In the case of `CN(CCc1ccccn1)C(=O)c1ccc(OC2CCN(Cc3ccccn3)CC2)cc1`, the inhibition is reported as 16% (inactive).
For `CCn1cc(C(=O)N2CC(C)CC(C)C2)c(=O)c2cc(S(=O)(=O)N3CCCC3)ccc21` (stereo unspecified), the inhibition was -9.23% (inactive).
